# Test: inhibitors of PAF-induced NFkB signaling in CF airway cells, dose response, cell-based, uHTS hits, panel, cytotoxicity readout (AID 624344)
# Conditions: CF bronchial epithelial cells, PAF-induced NFkB reporter inhibition, with PAF, run 1; at 79 µM (top of the series) unless noted
row,Structure (SMILES),inhibition
1,CC(=O)Oc1c(Cl)cc(N(C(C)=O)S(=O)(=O)c2ccccc2)c2ccccc12,89.7%
2,COc1ccc(-c2cnc(N)nc2-c2ccc(OC)cc2O)cc1,112%
3,COc1ccc(Nc2nc(-c3cccs3)nc3ccccc23)cc1S(=O)(=O)N1CCOCC1,104%
4,Cc1ccc2[nH]cc(C(=O)CCl)c2c1,60.6%
5,CCc1ccc(Nc2n[n+](-c3ccccc3)c(-c3c(Cl)cccc3Cl)s2)cc1,116%
6,Cc1c(NC(=O)c2cc(-c3cccs3)nc3ccccc23)c(=O)n(-c2ccccc2)n1C,112%
7,c1csc(Cc2nn3c(-c4ccncc4)nnc3s2)c1,115%
8,Cc1ccc(CNc2ncnc3ccc(-c4ccc(CO)o4)cc23)o1,101%
9,COc1cc(O)cc2cc3c(c(O)c12)C(=O)CC(C)(O)O3 (stereo not given),99.9%
10,c1cc(-c2nnc3sc(C4CCCCC4)nn23)ccn1,102%
11,O=C(Nc1ccc(Br)c2ccccc12)c1ccc2ccccc2c1O,112%
12,O=C1OC(Nc2nc(-c3ccc(F)cc3)cs2)c2ccccc21 (stereo not given),102%
13,Brc1ccc2ncnc(NCc3ccccc3)c2c1,108%
14,O=c1cc(-c2ccccc2Cl)oc2c([N+](=O)[O-])c(O)cc(O)c12,101%
15,Cc1nnc(SCC(=O)N2CCC(c3noc4ccc(F)cc34)CC2)s1,101%
16,COc1cc(O)c(CC=C(C)C)c(O)c1C(=O)CCc1ccc(O)cc1,112%
17,Oc1ccc(Cl)cc1Cc1cc(Cl)ccc1O,103%
18,Brc1ccc2ncnc(NCc3ccco3)c2c1,109%
19,COC(=O)c1ccc2c(c1)C(C)(C)C(/C=C/c1ccccc1O)=[N+]2C,81.4%
20,COc1cccc(-c2ccc3ncnc(NCc4ccc5c(c4)OCO5)c3c2)c1,97.6%

row,Structure (SMILES),inhibition
1,O=[N+]([O-])c1ccc(Oc2ccc(F)cc2)c2ccncc12,99.2%
2,CCCCN(c1ccccc1)c1ncnc(N)c1[N+](=O)[O-],97.4%
3,Clc1ccc(CSc2nnc(-c3ccncc3)o2)cc1,102%
4,CC1(C)CC(=O)C=C(NC2=CC3OC(c4ccccc4)OCC3OC2=O)C1 (stereo not given),103%
5,CCCCCCc1cc2cc(C(=O)OCC)c(=O)oc2cc1O,106%
6,CCOC(=O)Cc1nnc2c(Nc3ccc(Cl)cc3)nc3nonc3n12,110%
7,Cc1nc(N)c(C#N)c(-c2cccnc2)c1-c1ccccc1,93.9%
8,CCc1cc(-c2[nH]ncc2-c2ccc(OC)cc2)c(O)cc1O,115%
9,COc1ccc2[nH]c(=O)c3c(c2c1)OC(C)(C)C=C3,105%
10,Cc1[nH]nc2c1-c1nc3ccccc3nc1C(C)(C)C2,113%
11,C=C(c1ccc2nc(NC(=O)OC)[nH]c2c1)c1cccs1,101%
12,Cc1ccc(C(C(=O)NCc2ccccc2)N(Cc2cccs2)C(=O)c2ccc3c(c2)OCCO3)cc1 (stereo not given),106%
13,CC1C(=O)N(Cc2cn(Cc3ccco3)nn2)CCS(=O)(=O)N1Cc1ccc(-c2ccccc2C(F)(F)F)cc1 (stereo not given),97.9%
14,Cc1ccc(-c2c(C#N)c(N)n3c(nc4ccccc43)c2C#N)cc1,109% [at 39.5 µM]
15,CC(C)C[C@H]1CNC(=S)N1C[C@H]1CCCN1C[C@H](Cc1ccccc1)N1C[C@H](Cc2ccc(O)cc2)N(CC2CCCCCC2)C1=S,103%
16,CCOC(=O)c1c(C)cc2c(CO)n[nH]c(=O)c2c1C,104%
17,CCOc1ccccc1N1CCN(C(=O)c2cc(-c3cc(OC)ccc3OC)nc3ccccc23)CC1,107%
18,C[C@@H]1CN([C@H](C)CO)C(=O)c2cc(NC(=O)Nc3ccc(C(F)(F)F)cc3)ccc2O[C@H]1CN(C)S(=O)(=O)c1cccs1,113%
19,CC(=O)c1c(C)n(-c2ccccc2)c2ccc(O)cc12,90.8%
20,COc1ccc(OC)c(-c2nnc3n2N=C(c2ccc(OC)c(OCC4CC4)c2)CS3)c1,113%
